# Bioassay records from PubChem BioAssay.
# Only some compounds are listed: those with a hit (about 0.81% of all), similar ones and a draw of the others.
# TSG101-PTAP inh: blocks PTAP/TSG101 interaction to inhibit HIV-1 budding. Fluorescence polarization, FITC-PTAP peptide / Tsg101 binding. Potency, µM (titrated, usually from 115 µM), for the others: top-dose activity change, negative = inhibition, most hits filed as inhibitors. 340,000 tested, under 10 active. AID 493005; active means well fitted inhibition curve with a large enough effect in the main read-out, with a control signal flat, not every such curve was filed as active; inconclusive means small, poorly fitted or top-dose-only effect, or effect the other way, or a change in a side signal; inactive means no such curve, though single readings can be large or run the other way; further: potency means the concentration at half of the fitted maximal effect; % of control where 0% means no effect
# Target sequence (Q99816 whole entry, looked up): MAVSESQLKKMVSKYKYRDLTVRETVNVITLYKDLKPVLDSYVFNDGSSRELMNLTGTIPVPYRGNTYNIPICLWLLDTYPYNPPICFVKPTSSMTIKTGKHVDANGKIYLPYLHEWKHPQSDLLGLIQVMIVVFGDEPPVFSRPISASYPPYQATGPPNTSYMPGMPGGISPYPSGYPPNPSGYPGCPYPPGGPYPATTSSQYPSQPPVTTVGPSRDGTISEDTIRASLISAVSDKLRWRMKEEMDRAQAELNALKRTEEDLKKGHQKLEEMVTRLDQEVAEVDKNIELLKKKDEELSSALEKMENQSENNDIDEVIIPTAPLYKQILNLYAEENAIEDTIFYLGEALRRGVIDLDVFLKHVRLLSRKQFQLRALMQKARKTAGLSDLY
#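 Steps: Tsg101 binding domain dispensed (10 uM final), compounds pinned in DMSO, FITC-labeled PTAP-motif peptide added (50 nM final); after 20 min binding at room temperature, polarization measured.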
# TRPML1 ag: activates the human TRPML1 channel. Q9GZU1. TRPML1-expressing cells, Ca2+ dye fluorescence, FDSS. activation, % (concentration not given with the values). hit rate 0.12% among 410,000; in the data active means activation above about 50%; inconclusive means mostly about 30% to 49%; further: 0% is about no effect
#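 Calcium fluorescence on an FDSS kinetic reader gave the read-out. Tet-induced TRPML1-DL cells were plated overnight, dye-loaded (Ca8 with quencher, 45-90 min, room temperature, dark), then read 110 s after compound addition, and again 110 s after 4uM final 54-4 (EC80).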
# TRPML1 blocker: blocks the human TRPML1 channel; TRPML1-inducible cells, Ca2+ dye fluorescence, FDSS; hits give low values; inhibition of EC80 agonist-evoked calcium signal; activity change, negative = inhibition, % (concentration not given with the values); hit rate 0.02% among 390,000; AID 624415; in the data active means activity change below about -50%; inconclusive means between about -30% and that limit;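 further: stimulus is agonist 54-4 at its EC80 concentration; on the % scale 0 is the no-effect control and ±100 the full control effect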
#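 Calcium fluorescence in TRPML1-DL cells induced overnight with Tet: a 110 s read after compound pin addition, then a 110 s antagonist read after challenge with 54-4 at 4 uM final (EC80).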
# TRHR enhancer: TRH receptor (human) allosteric enhancement; P34981; TRHR cells, fluo-8 calcium fluorescence, EC20 TRH enhancement; enhancement, % at 2 µM; hit rate 0.66% among 360,000; in the data active means enhancement above about 30%; further: 0% is about no effect
#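 Enhancer read-out: after compound pinning and an initial kinetic agonist-mode read, an EC20 of TRH (10 nM final) was injected and fluo-8 calcium signal (Ex 480/Em 530) followed at 1 s/cycle for 100 cycles in TRHR-expressing cells.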
# TRHR agonist: activates the human TRH receptor | AID 493084 | P34981 | TRHR cells, calcium flux fluo-8, FDSS agonist mode | activation, % at 2 µM | hit rate 0.18% among 360,000; in the data active means activation above about 30%; further: 0% is about no effect
#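 Agonist-mode FDSS calcium read (Ex 480/Em 530, 1 s cycles) in 1536-well TRHR cells with fluo-8 dye, after 10-cycle baseline and 23 nL compound addition; TRH at EC20 (10 nM final) added afterwards for the enhancer phase.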
# * hit, by the source's call; ? = inconclusive; nt = not tested or not shown; ! = not active in a repeat.
SMILES,TSG101-PTAP inh,TRPML1 ag,TRPML1 blocker,TRHR enhancer,TRHR agonist
CC1(C)Cc2c(C#N)c(NCc3ccco3)nc(-c3ccco3)c2CO1,-2.5%,-0.7,-2.4,37.1*,3.5
Cc1ccc(C2C3=C(CCCC3=O)OC3=C2C(=O)CCC3)cc1,0.0%,-0.4,1.0,39.9*,-1.2
COc1ccc(CN2[C@@H](CC(=O)O)c3ccc(/C=C/C(=O)O)cc3S2(=O)=O)cc1,nt,-0.2,nt,nt,nt
O=Cc1ccc(-c2ccccc2C(=O)O)o1,-1.4%,1.4,12.1,5.5,-0.5
COc1ccc(NC(=O)c2cc3ccccc3o2)cn1,-5.9%,0.6,5.0,40.8*,0.1
Cc1ccc(CNC(=O)COC(=O)c2ccccc2OCC(=O)Nc2ccc(Br)cc2)cc1,nt,-0.4,nt,nt,nt
O=C(C[n+]1ccncc1)c1cccc([N+](=O)[O-])c1,nt,-0.2,nt,nt,nt
COc1ccc(NC(=O)C(OC(=O)CNC(=O)c2ccccc2)c2ccccc2)cc1Cl (configuration not stated),nt,nt,nt,-1.8,-2.6
CCN(CC)c1ccc(/C=C/C(=O)c2ccc(Br)cc2)cc1,?,87.8*,-14.1,-1.4,166.0*
COc1ccc(C2=Nn3c(nnc3-c3ccccc3OC)SC2)cc1,nt,nt,nt,-1.0,-0.6
COc1ccccc1CNC(=O)C1CCCN(S(=O)(=O)c2cccs2)C1 (configuration not stated),-5.6%,0.8,-2.8,40.3*,0.0
CCCOC(=O)c1c(NC(=O)c2nc3ncccn3n2)sc(C(=O)OCC)c1C,nt,-1.0,1.3,-2.6,-0.8
CCOCCCNC(=O)C1CCCN(Cc2nc(-c3ccc(CC)cc3)oc2C)C1 (configuration not stated),nt,0.2,-12.2,32.0*,-0.6
Cc1cc2c(s1)c1cnn(Cc3ccc(C(F)(F)F)cc3F)c(=O)c1n2C,nt,nt,nt,2.1,0.9
Cc1cccc(S(=O)(=O)NC2CCN(C#N)C2)c1 (configuration not stated),nt,nt,nt,2.8,1.7
CN(C)S(=O)(=O)c1cccc(NC(=O)COC(=O)CCOc2ccccc2)c1,0.4%,-0.7,-15.1,32.5*,-0.4
CC(C)(C)C1CCC(OCC(O)CN2CCN(c3ccccn3)CC2)CC1 (configuration not stated),-0.2%,0.6,12.9,-2.7,0.1
Cc1ccc(OC(C)C(=O)N(C)Cc2ccccc2)c([N+](=O)[O-])n1 (configuration not stated),-5.0%,-0.8,-4.2,39.2*,1.8
COc1ccc(/C=C/c2nccc3ccccc23)cc1OC,nt,-1.0,nt,nt,nt
CCC(=O)N1CCc2cc(CNC(=O)c3cccc(N(C)C)c3)ccc21,nt,0.9,-26.4,34.6*,-0.9
CC(=O)NNc1ncnc2c1cnn2-c1ccc(C)cc1,-2.0%,-0.7,-7.9,0.2,0.5
COc1cc(OC)c(N(C)C(=O)CCNC(=O)Cn2cnc3ccccc3c2=O)cc1Cl,-1.7%,1.1,-4.2,30.1*!,-0.6
Cc1ccnc2nc(C(=O)OCC(=O)Nc3ccc4c(c3)OCCO4)nn12,-6.2%,0.0,5.6,nt,nt
CCOc1cc(C(=O)Nc2ccc3oc(-c4ccc(CC)cc4)nc3c2)cc(OCC)c1OCC,nt,1.9,-20.0,36.2*,1.4
Cc1c(O)c2ccccc2oc1=O,-0.1%,-0.3,-1.6,39.3*,0.5
COc1cc2ccccc2cc1C(=O)OCC(=O)Nc1ccc(Br)cc1,nt,0.0,nt,nt,nt
CC(C)[C@H](NC(=O)N1CC(=O)Nc2ccccc21)C(=O)N[C@H](C(=O)O)c1ccccc1,-5.3%,0.0,-7.0,30.4*,0.4
COc1ccc(F)c(Cn2cnc3c(cnn3C(C)(C)C)c2=O)c1Cl,nt,1.7,-28.1,nt,nt
COc1cccc(C(=O)NCC(=O)OCc2cc(=O)n3c(C)csc3n2)c1,nt,-0.3,-4.0,34.4*,-0.1
COc1cccc(C2C=C(c3ccc(Br)s3)Nc3ncnn32)c1OC (configuration not stated),-2.3%,1.7,5.7,0.3,32.8*
